PubChem BioAssay (NCATS)
Results filed as inconclusive are left out. Entries that show only a call come without a potency. Active and inactive are the calls of the source. Unless noted, calls follow the shape of the dose curve; as a rule, active = well fitted curve in the direction sought with a large enough effect; inconclusive = small, poorly fitted or top-dose-only effect, or another doubt; inactive = no such curve, though single readings can be large; an effect the other way counts as inactive or inconclusive.

Tests used:
[1] = NS1 protein of Zika virus - qHTS assay to identify small molecule inhibitors in human HEK 293 cells (AID 1347053); also: series mostly up to about 46 µM; nearly all actives have a fitted effect of over 55% in size
Procedure, shortened: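 TR-FRET signal from two anti-ZIKV NS1 antibodies quantified NS1 in HEK 293 cells 24 h after MR766 infection at MOI = 0.5; compounds were added 1 h before virus. Uninfected cells and infected cells defined the NS1 normalization range.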

[2] = qHTS of pediatric cancer cell lines to identify multiple opportunities for drug repurposing: Primary screen for TC32 cells (AID 1347089); also: nearly all actives have a fitted effect of over 60% in size
Procedure, shortened: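 Luminescent ATP read-out (CellTiter-Glo) of metabolically active TC32 cells after 48 h exposure. Concentration-response curves came from 11-point (MIPE, 0.78 nM–46 µM) or 8-point (NPC, 0.59 nM–46 µM) primary titrations; follow-up used 11 points.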

[3] = qHTS of pediatric cancer cell lines to identify multiple opportunities for drug repurposing: Primary screen for SJ-GBM2 cells (AID 1347091)
Procedure, shortened: (§1)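 Cell viability, CellTiter-Glo luminescence; 500-1,000 cells/well, 8- or 11-point titration, 48 h compound exposure at 37 degrees C, 5% CO2. Controls: DMSO neutral, bortezomib 2.3 µM final as positive.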

[4] = qHTS of pediatric cancer cell lines to identify multiple opportunities for drug repurposing: Primary screen for A673 cells (AID 1347092); also: nearly all actives have a fitted effect of over 45% in size; also: potency is read from the fitted curve at half-maximal effect
Procedure, shortened: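 Cell viability of A673 measured by CellTiter-Glo ATP luminescence after 48 hours compound exposure. Dilution series spanned 0.78 nM to 46 µM (MIPE, 11-point) or 0.59 nM to 46 µM (NPC, 8-point); bortezomib 2.3 uM positive control.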

[5] = qHTS of pediatric cancer cell lines to identify multiple opportunities for drug repurposing: Primary screen for SK-N-MC cells (AID 1347093); also: series mostly up to about 46 µM
Procedure, shortened: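 Metabolically active cells were quantified by ATP-dependent luminescence (CellTiter-Glo, 15 min at room temperature) following 48 h treatment. Cells had been plated at 500-1,000 per well and settled for 5 h beforehand.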

[6] = qHTS of pediatric cancer cell lines to identify multiple opportunities for drug repurposing: Primary screen for BT-37 cells (AID 1347094); also: series mostly up to about 57 µM
Procedure, shortened: (§2)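 Phenotypic viability qHTS, 48 h compound exposure, CellTiter-Glo luminescence read-out; multi-concentration dosing so that potency and efficacy derive directly from the primary screen's curves.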

[7] = qHTS of pediatric cancer cell lines to identify multiple opportunities for drug repurposing: Primary screen for NB-EBc1 cells (AID 1347095)
Procedure, shortened: as §2

[8] = qHTS of pediatric cancer cell lines to identify multiple opportunities for drug repurposing: Primary screen for U-2 OS cells (AID 1347096); also: nearly all actives have a fitted effect of over 50% in size
Procedure, shortened: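 Cells (500-1,000/well) rested 5 h, then received compounds for 48 h; metabolically active cells were measured by CellTiter-Glo luminescence. Final concentrations spanned up to 46 µM (MIPE, 11-point) or 0.59 nM-46 µM (NPC, 8-point) in primary screens, 11-point in follow-ups.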

[9] = Natriuretic polypeptide receptor (hNpr1) antagonism - Pilot counterscreen GloSensor control cell line (AID 1347045; calls by dose curve; also: series mostly up to about 38 µM)
Procedure, shortened: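 HEK293 cGMP-sensor cells; 2% GloSensor reagent 2 h RT; LOPAC compounds in 1:5 titrations 30-50 min; 50 uM SNP 20 min; luminescence pre-read and post-read.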

[10] = biological target: Atrial natriuretic peptide receptor 1 (Homo sapiens) (UniProt P16066); test: Natriuretic polypeptide receptor (hNpr1) antagonism - Pilot screen (AID 1347049; calls by dose curve;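 also: HEK293 cells with hNpr1 and GloSensor cGMP luciferase stimulated by 0.1 nM hNppA; agonist-evoked cGMP luminescence read 20 min after hNppA addition; series mostly up to about 58 µM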)
Sequence of Atrial natriuretic peptide receptor 1 (Homo sapiens) (P16066 whole entry, looked up): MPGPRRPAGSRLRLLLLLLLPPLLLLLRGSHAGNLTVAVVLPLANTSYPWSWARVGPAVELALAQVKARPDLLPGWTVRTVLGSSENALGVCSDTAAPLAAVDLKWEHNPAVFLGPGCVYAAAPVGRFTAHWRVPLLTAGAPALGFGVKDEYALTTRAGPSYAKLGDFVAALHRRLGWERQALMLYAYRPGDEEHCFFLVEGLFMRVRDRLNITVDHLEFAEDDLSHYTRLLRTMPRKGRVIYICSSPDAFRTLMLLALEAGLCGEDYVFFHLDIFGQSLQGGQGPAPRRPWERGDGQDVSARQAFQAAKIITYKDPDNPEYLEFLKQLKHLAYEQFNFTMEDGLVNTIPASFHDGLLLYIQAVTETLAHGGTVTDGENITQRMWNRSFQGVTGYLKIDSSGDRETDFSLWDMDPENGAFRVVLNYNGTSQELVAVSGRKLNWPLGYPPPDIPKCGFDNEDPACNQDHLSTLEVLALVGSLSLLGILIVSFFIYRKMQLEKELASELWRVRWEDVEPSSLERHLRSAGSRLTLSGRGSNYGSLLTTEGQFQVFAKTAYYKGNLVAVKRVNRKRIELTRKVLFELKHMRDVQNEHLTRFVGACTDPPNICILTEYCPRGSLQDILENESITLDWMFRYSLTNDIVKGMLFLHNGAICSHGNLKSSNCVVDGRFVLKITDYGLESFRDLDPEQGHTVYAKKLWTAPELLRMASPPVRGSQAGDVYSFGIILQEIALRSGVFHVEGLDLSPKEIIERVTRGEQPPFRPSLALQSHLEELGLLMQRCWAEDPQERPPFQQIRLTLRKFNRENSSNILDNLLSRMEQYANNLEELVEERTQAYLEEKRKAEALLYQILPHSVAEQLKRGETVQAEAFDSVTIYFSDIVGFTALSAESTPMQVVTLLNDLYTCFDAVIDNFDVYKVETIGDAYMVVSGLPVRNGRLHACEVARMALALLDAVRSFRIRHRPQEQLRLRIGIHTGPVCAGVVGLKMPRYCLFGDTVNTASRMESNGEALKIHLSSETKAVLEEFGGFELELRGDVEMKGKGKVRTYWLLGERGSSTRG
Procedure, shortened: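 Receptor antagonism read as cGMP-dependent luminescence in hNpr1/pGS-40F HEK293 cells: pre-read after 30 min compound exposure, post-read 20 min after hNppA agonist at 0.1 nM final, all at room temperature, protected from light; A-71915 titration as control.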

[11] = biological target: T1, Tyrosine-protein phosphatase non-receptor type substrate 1 (Homo sapiens) + Leukocyte surface antigen CD47 (Homo sapiens) (UniProt P78324+Q08722); test: CD47-SIRPalpha protein protein interaction - LANCE assay qHTS validation (AID 1347057; active = well fitted curve in the direction sought with a large enough effect in the signal ratio, with a control signal flat, not every such curve was filed as active; the % refers to the signal ratio; also: series mostly up to about 38 µM)
T1 sequence (P78324 whole entry, looked up, the tested form may be a part): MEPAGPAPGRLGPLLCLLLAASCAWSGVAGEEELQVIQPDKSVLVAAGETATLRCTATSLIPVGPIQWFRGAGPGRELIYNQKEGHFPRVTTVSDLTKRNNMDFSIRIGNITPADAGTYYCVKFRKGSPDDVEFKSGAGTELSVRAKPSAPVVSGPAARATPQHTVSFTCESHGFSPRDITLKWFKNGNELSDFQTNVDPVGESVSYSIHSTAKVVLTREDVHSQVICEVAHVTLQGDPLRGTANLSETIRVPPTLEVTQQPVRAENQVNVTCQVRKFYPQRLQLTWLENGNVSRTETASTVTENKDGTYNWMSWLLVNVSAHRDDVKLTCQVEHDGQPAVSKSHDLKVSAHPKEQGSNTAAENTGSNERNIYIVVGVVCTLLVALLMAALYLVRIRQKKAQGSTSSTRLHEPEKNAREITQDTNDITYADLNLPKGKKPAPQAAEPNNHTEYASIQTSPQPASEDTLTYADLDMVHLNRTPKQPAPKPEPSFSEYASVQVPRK
T1 sequence (Q08722 whole entry, looked up, the tested form may be a part): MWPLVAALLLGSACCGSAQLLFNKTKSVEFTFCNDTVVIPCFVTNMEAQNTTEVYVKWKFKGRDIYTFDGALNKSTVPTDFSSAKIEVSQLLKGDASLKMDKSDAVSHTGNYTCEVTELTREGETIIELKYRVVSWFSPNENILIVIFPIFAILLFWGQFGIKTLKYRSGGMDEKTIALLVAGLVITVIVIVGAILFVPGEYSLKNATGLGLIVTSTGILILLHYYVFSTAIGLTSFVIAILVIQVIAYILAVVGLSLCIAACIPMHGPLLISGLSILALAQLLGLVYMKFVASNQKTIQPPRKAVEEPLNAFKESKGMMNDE
Procedure, shortened: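 Inhibition of soluble CD47/SIRPalpha ectodomain association by titrated compounds, measured as 665/615 nm time-resolved FRET ratio after sequential 30 min room-temperature incubations.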

[12] = biological target: T1, Tyrosine-protein phosphatase non-receptor type substrate 1 (Homo sapiens) + Leukocyte surface antigen CD47 (Homo sapiens); test: CD47-SIRPalpha protein protein interaction - Alpha assay qHTS validation (AID 1347059);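 also: bead proximity luminescence from CD47 binding SIRPalpha after compound preincubation with SIRPalpha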
Procedure, shortened: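 AlphaScreen signal between CD47-His (12.5 nM) and biotin-SIRPalpha (25 nM) soluble extracellular domains, bead-captured via Ni-NTA and streptavidin. Compounds, in 7-point titrations, met SIRPalpha 30 min before CD47; PBS pH 7.4 with 0.05% IGEPAL.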

[13] = biological target: Atrial natriuretic peptide receptor 2 (Homo sapiens) (UniProt P20594); test: Natriuretic polypeptide receptor (hNpr2) antagonism - Pilot subtype selectivity assay (AID 1347050; calls by dose curve; also: potency is read from the fitted curve at half-maximal effect)
Sequence of Atrial natriuretic peptide receptor 2 (Homo sapiens) (P20594 whole entry, looked up): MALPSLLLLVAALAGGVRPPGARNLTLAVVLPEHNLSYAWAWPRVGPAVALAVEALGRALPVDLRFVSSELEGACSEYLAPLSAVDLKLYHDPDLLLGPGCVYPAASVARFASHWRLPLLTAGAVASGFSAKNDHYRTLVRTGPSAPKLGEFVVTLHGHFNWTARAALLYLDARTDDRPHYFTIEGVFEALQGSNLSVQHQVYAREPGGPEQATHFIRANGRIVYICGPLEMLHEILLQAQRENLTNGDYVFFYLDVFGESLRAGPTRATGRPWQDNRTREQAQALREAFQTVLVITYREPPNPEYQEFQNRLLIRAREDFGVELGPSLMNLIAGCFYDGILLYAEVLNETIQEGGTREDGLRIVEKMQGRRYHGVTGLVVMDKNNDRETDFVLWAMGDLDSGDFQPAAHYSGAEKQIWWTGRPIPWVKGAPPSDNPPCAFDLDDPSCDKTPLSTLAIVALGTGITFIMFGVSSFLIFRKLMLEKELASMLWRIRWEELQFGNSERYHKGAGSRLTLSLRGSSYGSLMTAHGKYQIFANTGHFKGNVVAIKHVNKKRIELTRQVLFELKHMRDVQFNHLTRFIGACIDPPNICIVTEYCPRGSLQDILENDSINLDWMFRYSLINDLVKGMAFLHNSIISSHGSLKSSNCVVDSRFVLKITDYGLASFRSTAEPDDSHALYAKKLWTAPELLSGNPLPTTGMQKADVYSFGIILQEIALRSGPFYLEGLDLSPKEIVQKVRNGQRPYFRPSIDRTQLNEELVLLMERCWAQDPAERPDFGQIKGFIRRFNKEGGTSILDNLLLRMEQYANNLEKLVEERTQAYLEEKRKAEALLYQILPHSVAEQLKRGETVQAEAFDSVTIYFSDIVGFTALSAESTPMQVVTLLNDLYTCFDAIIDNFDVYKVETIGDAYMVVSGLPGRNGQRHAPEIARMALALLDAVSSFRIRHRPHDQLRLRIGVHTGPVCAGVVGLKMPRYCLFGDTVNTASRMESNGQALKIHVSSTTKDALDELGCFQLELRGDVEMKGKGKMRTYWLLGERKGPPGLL
Procedure, shortened: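 Antagonist mode: compounds (LOPAC1280, seven 1:5 dilutions) added 30 min before 1 nM hNppC stimulation of hNpr2-HEK293 cGMP-sensor cells; luminescence read before and 20 min after agonist at ambient temperature.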

[14] = biological target: Parathyroid hormone/parathyroid hormone-related peptide receptor (Homo sapiens) (UniProt Q03431); test: qHTS for PTHR1 Agonists: Optimization Screen against the NCGC LOPAC library (AID 1347079);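 also: GloSensor cAMP luminescence in HEK-293 GP2 cells expressing human PTHR1 with IBMX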
Sequence of Parathyroid hormone/parathyroid hormone-related peptide receptor (Homo sapiens) (Q03431 whole entry, looked up): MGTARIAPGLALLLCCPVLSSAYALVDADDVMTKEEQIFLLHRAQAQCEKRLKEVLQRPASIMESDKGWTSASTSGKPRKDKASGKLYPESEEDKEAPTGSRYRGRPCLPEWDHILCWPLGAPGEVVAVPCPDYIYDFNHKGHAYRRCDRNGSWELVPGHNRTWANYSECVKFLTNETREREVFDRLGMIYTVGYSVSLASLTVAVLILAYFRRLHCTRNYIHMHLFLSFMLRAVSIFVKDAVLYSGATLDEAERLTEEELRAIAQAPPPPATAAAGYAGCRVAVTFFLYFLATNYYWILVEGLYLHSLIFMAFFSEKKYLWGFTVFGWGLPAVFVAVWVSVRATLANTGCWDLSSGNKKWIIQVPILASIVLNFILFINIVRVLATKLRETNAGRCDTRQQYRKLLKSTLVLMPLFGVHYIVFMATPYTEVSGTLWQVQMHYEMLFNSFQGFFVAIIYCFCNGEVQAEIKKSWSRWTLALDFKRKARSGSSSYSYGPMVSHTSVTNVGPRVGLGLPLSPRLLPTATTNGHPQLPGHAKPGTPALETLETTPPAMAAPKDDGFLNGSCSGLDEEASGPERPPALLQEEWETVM
Procedure, shortened: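 Signal increase flags agonism. GP2 cells, derived from HEK-293, express human PTHR1 and a GloSensor cAMP construct.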

[15] = qHTS of pediatric cancer cell lines to identify multiple opportunities for drug repurposing: Primary screen for DAOY cells (AID 1347090); also: series mostly up to about 46 µM; nearly all actives have a fitted effect of over 55% in size
Procedure, shortened: as §1

Compound | Potency [1] | Potency [2] | Potency [3] | Potency [4] | Potency [5] | Potency [6] | Potency [7] | Potency [8] | outcome [9] | outcome [10] | outcome [11] | outcome [12] | Potency [13] | Potency [14] | Potency [15]
CN1[C@@H]2CC(OC(=O)[C@H](CO)c3ccccc3)C[C@H]1[C@@H]1O[C@@H]12 (some centres undefined) | inactive | inactive | inactive | inactive | inactive | inactive | inactive | inactive | – | – | – | – | – | – | –
CN(C)CCC=C1c2ccccc2CCc2ccccc21 | inactive | inactive | – | – | – | – | – | inactive | inactive | inactive | inactive | inactive | – | – | –
CC(C)(C)[C@]1(O)CCN2C[C@H]3c4ccccc4CCc4cccc(c43)[C@@H]2C1 | inactive | – | – | – | – | – | – | – | inactive | inactive | inactive | inactive | inactive | – | –
OCCN1CCN(CCCN2c3ccccc3Sc3ccc(Cl)cc32)CC1 | – | – | – | 21.1 µM (active) | – | – | – | inactive | – | inactive | – | – | 16.5 µM (active) | inactive | –
N=c1c[n+](N2CCOCC2)[n-]o1 | inactive | – | – | – | – | – | – | – | inactive | inactive | inactive | inactive | inactive | – | –
C[C@]12C[C@H](O)[C@H]3[C@@H](CCC4=CC(=O)CC[C@@]43C)[C@@H]1CC[C@@H]2C(=O)CO | inactive | inactive | inactive | – | inactive | inactive | inactive | inactive | inactive | inactive | inactive | inactive | inactive | – | inactive
CC(CN(C)C)CN1c2ccccc2CCc2ccccc21 (centres undefined) | inactive | inactive | – | – | inactive | – | inactive | inactive | inactive | inactive | inactive | inactive | – | – | inactive
CCN(CC)CCNC(C(=O)OCCC(C)C)c1ccccc1 (centres undefined) | inactive | inactive | inactive | inactive | – | inactive | inactive | inactive | – | – | – | – | – | – | inactive
NC(=O)c1ncn([C@@H]2O[C@H](CO)[C@@H](O)[C@H]2O)n1 | inactive | inactive | inactive | inactive | inactive | inactive | – | inactive | – | inactive | inactive | inactive | inactive | inactive | inactive
CCCCN(CCCC)CCCOC(=O)c1ccc(N)cc1 | inactive | inactive | – | inactive | inactive | inactive | inactive | inactive | – | – | – | – | – | – | inactive
